# Inconclusive results are not listed. This is one part of the list. A call without a number means that no potency is given here. Active and inactive are the calls of the source. Unless noted, calls come from the whole dose curve; as a rule, active = well fitted curve in the direction sought with a large enough effect; inconclusive = small, poorly fitted or top-dose-only effect, or another doubt; inactive = no such curve, though single readings can be large; an effect the other way counts as inactive or inconclusive.
# Legend:
# [1] = molecular target: DNA polymerase iota (Homo sapiens) (UniProt Q9UNA4); test: qHTS for Inhibitors of Polymerase Iota: Confirmatory Assay for Cherry-picked Compounds (AID 720496); details: Pol iota primer extension, TAMRA/BHQ fluorescence; note: potency is the fitted concentration of half-maximal effect
# DNA polymerase iota (Homo sapiens), sequence (Q9UNA4 whole entry, looked up): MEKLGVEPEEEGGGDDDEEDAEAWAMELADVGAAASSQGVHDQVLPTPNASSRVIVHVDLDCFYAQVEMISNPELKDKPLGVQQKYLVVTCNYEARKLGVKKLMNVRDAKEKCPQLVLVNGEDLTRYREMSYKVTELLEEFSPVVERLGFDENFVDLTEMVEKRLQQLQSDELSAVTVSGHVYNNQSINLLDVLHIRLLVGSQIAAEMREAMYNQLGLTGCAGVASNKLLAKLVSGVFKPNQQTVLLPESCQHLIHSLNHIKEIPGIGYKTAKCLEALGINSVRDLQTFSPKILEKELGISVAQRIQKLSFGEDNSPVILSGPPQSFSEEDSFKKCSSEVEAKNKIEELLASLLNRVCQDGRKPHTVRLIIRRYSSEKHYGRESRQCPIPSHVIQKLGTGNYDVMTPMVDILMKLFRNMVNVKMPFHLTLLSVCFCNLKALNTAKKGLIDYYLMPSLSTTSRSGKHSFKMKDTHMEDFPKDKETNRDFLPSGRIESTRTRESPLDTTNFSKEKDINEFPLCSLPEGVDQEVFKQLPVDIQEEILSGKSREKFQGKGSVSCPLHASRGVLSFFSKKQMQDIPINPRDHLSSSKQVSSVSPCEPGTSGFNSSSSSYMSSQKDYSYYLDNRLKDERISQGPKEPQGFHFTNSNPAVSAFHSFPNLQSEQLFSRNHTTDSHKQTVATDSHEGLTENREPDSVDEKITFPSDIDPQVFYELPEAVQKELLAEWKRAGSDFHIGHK
# Description: DNA polymerases, such as polymerase iota (Pol iota), are involved in DNA repair. Pol iota specifically plays an important role in translesion synthesis, where the normal high-fidelity DNA polymerases cannot proceed and DNA synthesis stalls. […] Thus, while Pol eta and most likely Pol iota's normal functions are to protect humans against the deleterious consequences of DNA damage, under certain conditions they can have deleterious effects on human health. As a consequence, small molecule inhibitors of Pol iota (identified from a high throughput replication assay) have potential therapeutic applications. A 1536-well format, fluorescence based, high-throughput screen (AID 588590) is developed in collaboration with the National Institute of Child Health & Human Development (NICHD) to screen for inhibitors of the […]. This screen is used to validate the activity of the selected compounds from the primary assay against the […]. Inhibition is the desired outcome for this assay. […]
# Three microliters of reagents (buffer in column 3 and 4 as negative control while 10 nM Pol iota in columns 1, 2, and 5-48) were dispensed into a 1536-well black solid-bottom plate. […] The assay plates were initially read after 0 min and again after 10 min of kinetic reaction using the PerkinElmer Viewlux reader equipped with 525 nm excitation and 598 nm emission filters.
# [2] = molecular target: DNA polymerase eta (Homo sapiens) (UniProt Q9Y253); test: qHTS for Inhibitors of Polymerase Eta: Confirmatory Assay for Cherry-picked Compounds (AID 720502); details: Pol eta primer extension, TAMRA/BHQ fluorescence, 10 min; note: potency is the fitted concentration of half-maximal effect
# DNA polymerase eta (Homo sapiens), sequence (Q9Y253 whole entry, looked up): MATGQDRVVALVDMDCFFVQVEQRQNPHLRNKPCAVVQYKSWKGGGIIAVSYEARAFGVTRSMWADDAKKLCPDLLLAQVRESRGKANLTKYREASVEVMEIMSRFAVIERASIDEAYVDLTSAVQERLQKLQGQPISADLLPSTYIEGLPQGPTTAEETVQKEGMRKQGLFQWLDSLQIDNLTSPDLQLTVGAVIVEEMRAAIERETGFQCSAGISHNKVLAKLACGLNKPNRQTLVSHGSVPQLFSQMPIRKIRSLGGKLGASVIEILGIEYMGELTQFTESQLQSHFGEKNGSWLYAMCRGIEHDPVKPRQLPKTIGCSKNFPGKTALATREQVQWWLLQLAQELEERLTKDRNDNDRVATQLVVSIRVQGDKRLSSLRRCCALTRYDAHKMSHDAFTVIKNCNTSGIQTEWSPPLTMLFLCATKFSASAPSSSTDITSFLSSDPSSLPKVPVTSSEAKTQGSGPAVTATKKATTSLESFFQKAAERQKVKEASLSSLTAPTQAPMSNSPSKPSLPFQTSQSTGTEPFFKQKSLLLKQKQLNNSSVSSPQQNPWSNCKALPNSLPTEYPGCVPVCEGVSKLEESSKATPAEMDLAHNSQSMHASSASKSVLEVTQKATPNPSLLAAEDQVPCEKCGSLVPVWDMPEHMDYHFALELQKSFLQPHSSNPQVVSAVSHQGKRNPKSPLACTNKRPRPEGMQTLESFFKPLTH
# Outline: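 10 nM Pol eta + cpd, 15 min RT; start w/ 50 nM final primer/TAMRA-reporter/BHQ-2-template substrate; kinetic read 0 and 10 min, ex 525/em 598 nm. Buffer-only wells = negative control.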
# [3] = molecular target: Ferritin light chain (Equus caballus) (UniProt P02791); test: qHTS Validation Assay for Identification of Novel General Anesthetics (AID 2323); details: horse apoferritin, anesthetic-site fluorescent probe displacement; series mostly up to 76.9 µM
# Ferritin light chain (Equus caballus), sequence (P02791 2-175 limits assumed): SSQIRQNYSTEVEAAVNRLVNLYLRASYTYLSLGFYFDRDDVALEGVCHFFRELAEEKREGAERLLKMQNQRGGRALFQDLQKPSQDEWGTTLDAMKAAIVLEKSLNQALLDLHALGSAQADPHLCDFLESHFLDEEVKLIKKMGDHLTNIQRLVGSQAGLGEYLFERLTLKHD
# Outline: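 10 uM horse-spleen apoferritin + 1-AMA (50% saturated, PBS); cpd pin-transferred, 10 min RT. Ex 380/Em 535 nm endpoint. Activity normalized between free 1-AMA and 1-AMA/apoferritin; 4-parameter Hill fit of concentration-response.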
# [4] = Validation screen for inhibitors of Lassa infection (AID 463096; calls by dose curve); details: Lassa virus infection, cell-based; series mostly up to 46.1 µM
SMILES,Potency [1],Potency [2],outcome [3],outcome [4]
Cc1c(C(=O)O)cccc1-n1c(C)cc(/C=C2\C(=O)NC(=O)N(c3ccc4c(c3)OCO4)C2=O)c1C,15 µM (active),8.49 µM (active),–,–
CN1C2CCC1CC(NC(=O)c1nn(C)c3ccccc13)C2 (centres undefined),–,–,inactive,inactive

# — PubChem BioAssay (NCATS)
